L3MBTL1 inh: qHTS Assay for the Inhibitors of L3MBTL1. Lethal(3)malignant brain tumor-like protein 1 (Homo sapiens), Q9Y468. AID 485360, 2010. Potency, µM (series often up to 57.1 µM), without a hit: at the highest dose activity, negative = inhibition, actives largely listed as inhibitors. hit rate 0.66% among 230,000. AlphaScreen L3MBTL1–H3K9me1 peptide binding; note: % is set by controls: 0 for no effect and ±100 for the full control effect; nearly all actives have a fitted effect of over 60% in size
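First, the protein-peptide complex forms for 30 min at room temperature (L3MBTL1 50 nM, biotinylated H3K9me1 peptide 75 nM). Next, compounds are pin-transferred and incubated 30 min. Finally, AlphaScreen beads are added and read after 30 min.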
Sfp inh: qHTS Assay for Inhibitors of Bacillus subtilis Sfp phosphopantetheinyl transferase (PPTase); hit rate 3.5% among 310,000; Potency, µM, without a hit: largest response in the series, negative = inhibition, most hits filed as inhibitors; Biochemical Sfp PPTase activity, qHTS; 4'-phosphopantetheinyl transferase ffp (Bacillus subtilis), Q9F4F7; AID 1490, 2009;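 note: the enzyme is Sfp with the accession as filed and its product quenches rhodamine fluorescence; 0% = enzyme reaction without inhibitor and -100% = no enzyme wells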
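With Hepes-Na pH 7.6 buffer containing 10 mM MgCl2, Sfp (15 nM) modified BHQ-2-YbbR (12.5 uM) using rhodamine-CoA (5 uM). Two reads 30 minutes apart at 525/598 nm yielded each well's rate.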
BAZ2B block: qHTS Assay for Inhibitors of BAZ2B; AlphaScreen BAZ2B-H3K14Ac peptide displacement; Bromodomain adjacent to zinc finger domain protein 2B (Homo sapiens), Q9UIF8; AID 504333, 2011; hit rate 4.4% among 360,000; Potency, µM (series often up to 114 µM), for the others: at the highest dose activity change, negative = inhibition, hits mostly inhibitors; note: % is set by controls: 0 for no effect and ±100 for the full control effect; nearly all actives have a fitted effect of over 60% in size
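AlphaScreen displacement of biotin-H3(5-23)K14Ac peptide (50 nM final) from BAZ2B (50 nM final) in PBS pH 7.4, 0.01% Tween-20; complex preformed 30 min RT, then compounds (top 110 uM) 30 min RT, beads 20 min dark.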
HP1b binding inh: HTS for Inhibitors of HP1-beta Chromodomain Interactions with Methylated Histone Tails | AlphaScreen HP1-beta / biotin-H3K9me3 peptide binding | Potency, µM (doses to about 114 µM), without a hit: top-dose activity change, negative = inhibition, usual class: inhibitors | hit rate 0.56% among 390,000; note: nearly all actives have a fitted effect of over 70% in size
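AlphaScreen: HP1-beta (50 nM) preformed 30 min with biotin-H3(1-18)K9me3 peptide (50 nM) in PBS pH 7.4, 0.01% Tween-20. Compound added for 30 min at RT, then streptavidin donor/nickel chelate acceptor beads (10 ug/mL) for 30 min.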
G9a block: qHTS Assay for Inhibitors of Histone Lysine Methyltransferase G9a. Histone-lysine N-methyltransferase EHMT2 (Homo sapiens), Q96KQ7. G9a H3K9 monomethylation, AlphaScreen, 2 h. Potency, µM (top dose mostly 102 µM), without a hit: at the top dose activity, negative = inhibition, usual class: inhibitors. hit rate 8.8% among 350,000. AID 504332, 2011; note: % is set by controls: 0 for no effect and ±100 for the full control effect; nearly all actives have a fitted effect of over 75% in size
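Enzyme 20 nM + cpd, 15 min RT; add b-H3K9 pep 500 nM / SAM 20 uM; 2 h RT; anti-H3K9me1 Ab 0.5 ug/mL + SA donor / anti-rabbit acceptor beads 20 ug/mL each, 10 min; AlphaScreen read.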
JMJD2A Tudor inh: qHTS Assay for Inhibitors of JMJD2A-Tudor Domain. hit rate 4.4% among 390,000. AlphaScreen JMJD2A-Tudor / H3K4me3 peptide binding. AID 504339, 2011. Potency, µM (titrated, usually from 114 µM), inactives show at the highest dose activity change, negative = inhibition, hits mostly inhibitors; note: % is set by controls: 0 for no effect and ±100 for the full control effect; nearly all actives have a fitted effect of over 50% in size
Starred values were filed as active, the others as inactive; ? = inconclusive; nt = not tested or not shown; ! = not active in a repeat; [ ] = another dose, or the depositor's remark. Most compounds without a hit are left out; they make up all but 12% or so of the library. Calls come from the whole dose curve; as a rule, active = well fitted curve in the direction sought with a large enough effect; inconclusive = small, poorly fitted or top-dose-only effect, or another doubt; inactive = no such curve, though single readings can be large; an effect the other way counts as inactive or inconclusive. Potency is the fitted concentration of half-maximal effect.

SMILES | L3MBTL1 inh | Sfp inh | BAZ2B block | HP1b binding inh | G9a block | JMJD2A Tudor inh
Cc1cccc(C(=O)N(c2ccccn2)C(C)c2ccco2)c1 (stereo unspecified) | 4% | 23% | -16% | 10% | -1% | -20%
CC(/C=C/C(=O)NO)=C\[C@@H](C)C(=O)c1ccc(N(C)C)cc1 | nt | 11% | nt | nt | 16µM*! | nt
Cc1ccc(-c2nc3ccc(NS(=O)(=O)c4ccccc4)cc3[nH]2)o1 | nt | 35µM* | ? | 8% | ? | -28%
CN(C)c1ccc(C(=O)Nc2c(C(=O)NC(C)(C)C)oc3ccccc23)cc1 | nt | nt | -12%[57.1 µM] | 1% | -48%[59 µM] | -28%
COc1ccc(OC)c(-n2c(-c3cccc(S(=O)(=O)N(C)C)c3)n[nH]c2=S)c1 | 1% | -11% | nt | -19% | 2.5µM* | ?
N#CC1=C2SCN(Cc3ccccc3)CN2C(=O)CC1c1ccccc1F (stereo unspecified) | 1% | 2µM* | -38% | ? | 1.8µM* | 79µM*
Cc1cccc(NC(=O)CNC(=O)Cn2ncc(Cl)c(Cl)c2=O)c1C | 32µM* | nt | nt | 71µM* | nt | 45µM*
O=C(c1ccncc1)c1ccc(N2CCN(C3CC(=O)N(Cc4cccs4)C3=O)CC2)cc1 (stereo unspecified) | -4% | 9% | -17% | 41% | 1% | -17%
COc1c(F)c(F)c(C(=O)Nc2ccc(N3CCN(Cc4ccccc4)CC3)cc2)c(F)c1F | nt | 20% | -32% | -2% | 18µM* | -23%
O=C(CSc1nc(-c2ccco2)nc2cc(=O)[nH]n12)Nc1ccc(F)cc1 | nt | nt | -25% | 31% | -4%[59 µM] | -4%
COc1ccc(NCc2cc(=O)[nH]c3ccccc23)cc1 | nt | 2% | 79µM* | -13% | ? | ?
CCOc1ccccc1-c1nnc2n1N=C(c1ccccc1OC)CS2 | nt | -7% | nt | nt | nt | -28%
CCOC(=S)N/C(=N\S(=O)(=O)c1ccccc1)c1ccccc1 | 0% | 18µM* | 11% | ? | 10µM* | -7%
COCCn1c(CCC(=O)Nc2ccc(C)c(Cl)c2)nc2cccnc21 | nt | nt | 0% | 49% | -3%[59 µM] | -2%
C=C1C=CS(=O)(=O)N(C(CC(C)C)C(=O)OC)C1 (stereo unspecified) | nt | ? | nt | 37% | nt | -18%
O=C(Nc1ccc2ncccc2c1)c1ccccc1 | 1% | -1% | -31% | -30% | nt | 22µM*
CN(C)CCCN1c2ccccc2Sc2ccccc21 | -9% | -16% | ? | 24% | 45µM*! | -14%
CCOc1ccc(NC(=O)[C@@H](c2ccccc2)N2Cc3ccccc3C2=O)cc1 | nt | nt | -30% | 27% | -46%[59 µM] | -28%
CC[C@H](C)[C@H](NC(=O)[C@H](CCC(=O)O)NC(=O)CNC(=O)[C@@H](NC(=O)[C@H](CCC(=O)O)NC(=O)[C@H](CCC(=O)O)NC(=O)[C@H](CC(C)C)NC(=O)CNC(=O)[C@@H]1CCCN1C(=O)[C@H](CCC(=O)O)NC(=O)[C@@H](N)[C@@H](C)O)C(C)C)C(=O)N[C@@H](CCC(=O)O)C(=O)N[C@@H](CCC(N)=O)C(=O)N[C@@H](CCCCN)C(=O)N[C@@H](CCC(N)=O)C(=O)N[C@@H](CC(C)C)C(=O)N[C@@H](CCC(N)=O)C(=O)O | nt | -7% | nt | nt | nt | nt
CC(=O)Nc1cccc(NC(=O)c2ccc3[nH]c(C)c(C)c3c2)c1 | nt | 21% | -25% | ? | -4% | -32%[57.1 µM]
CCOc1ccc(S(=O)(=O)n2nc(C)c(S(=O)(=O)N3CCOCC3)c2C)cc1 | nt | -1% | ? | 7% | 50µM* | -15%
COc1ccc(Nc2nnc(SCc3cn4c(C)cccc4n3)s2)cc1 | -6% | 4% | ? | 4% | ? | -32%
CC(=O)OCC(=O)Nc1ccc(SC(F)F)cc1 | nt | 21% | -2% | 36% | ? | 1%
COc1ccc(C(NC(=O)c2cc(OC)ccc2OC)c2ccccc2)cc1 (stereo unspecified) | nt | -21% | 12% | 30% | 17% | -1%
Cc1cc(NC(=O)c2ccc(C#N)cc2)n(-c2ccccn2)n1 | 15% | -2% | -8% | 26% | 45µM* | -17%
SMILES | L3MBTL1 inh | Sfp inh | BAZ2B block | HP1b binding inh | G9a block | JMJD2A Tudor inh
CCc1ccc(CNC(=O)CN2C(=O)c3cccnc3Oc3ccc(C)cc32)cc1 | nt | nt | 1% | 16% | 0%[59 µM] | -7%
Cn1c(CSCc2ccc(F)cc2)n[nH]c1=S | 7% | -7% | -9% | 11% | nt | 28µM*
Brc1ccc(OCc2nc(-c3ccccn3)n[nH]2)cc1 | nt | 8% | 28µM* | 30% | 44% | 40µM*
CC1(C)Cc2c(sc(NC(=O)C(=O)NCCCN3CCOCC3)c2C#N)CO1 | nt | 16µM* | -20% | 22% | 22µM* | 2%
N#Cc1c(-c2ccccc2)nc(-c2ccncc2)[nH]c1=O | 14% | 15% | -2% | 28% | -2% | -9%
O=C(CSc1nc2ccc(Cl)cc2[nH]1)NC1CCCC1 | nt | -1% | ? | 20% | 25µM* | -17%
COc1[nH]c(/N=C/c2ccco2)c(C#N)c1C#N | nt | nt | nt | 22µM* | nt | 32µM*
CN(CCCC(=O)Nc1ccccc1F)S(=O)(=O)c1ccc(F)cc1 | nt | 6% | 4% | 31% | 0% | 0%
CCCCNc1nc(C)nc2c1nc(-c1ccccc1)n2C1CCN(Cc2ccccc2)C1 (stereo unspecified) | nt | 6% | nt | nt | nt | nt
Cc1nn(-c2cc(N3CCCC3)ccc2[N+](=O)[O-])c(=O)c2ccccc12 | nt | -4% | -37% | -17% | -17% | -30%
COc1cc(C(Nc2ccccn2)c2ccc3ccc(C)nc3c2O)cc(OC)c1O (stereo unspecified) | -11% | 18µM* | 50µM* | ? | ? | 50µM*
COc1ccc(/C=N/n2c(-c3n[nH]c4c3CCC4)n[nH]c2=S)c(OC)c1OC | 0% | -20% | -10% | ? | 1.3µM* | 4.5µM*
c1ccc2c(C3=NNC(=NC4CC4)SC3)c[nH]c2c1 | -4% | ? | -32% | -7% | 13µM* | -34%
O=C(COc1ccc(F)cc1)OCc1cc(=O)n2nc(C3CC3)sc2n1 | nt | nt | -11% | 27% | 5%[59 µM] | -7%
Cc1ccc(S(=O)(=O)NCCCn2ccnc2)cc1 | 1% | -5% | ? | 14% | -17%[59 µM] | -14%
COc1cccc(C(=O)NCCS(=O)(=O)NCc2ccccn2)c1 | 5% | nt | -3% | -2% | ? | 2.5µM*
CCOC(=O)Cc1c(C)nc2c(C#N)c[nH]n2c1=O | 0% | 17% | -6% | 31% | 79µM* | -24%
Cn1nnc2c[n+](CC(=O)c3ccc4ccccc4c3)cc(Br)c21 | nt | 9% | ? | 20% | 56µM* | -28%
COc1ccccc1/C=N/NS(=O)(=O)c1ccccc1 | nt | 6% | -5% | 77% | ? | 3%
O=C(NCc1ccc(/C=c2\sc3n(c2=O)CCN=3)o1)C(=O)Nc1ccccc1 | 25µM* | 22µM* | ? | nt | 50µM* | nt
CCc1nnc2n1N=C(c1ccc(OC)cc1)CS2 | 3% | 16% | -5% | 32% | -19%[59 µM] | -22%
COc1ccc(N2CCN(C(=O)c3ccc(S(=O)(=O)N4CCCC4)cc3)CC2)cc1 | nt | 13% | -26% | -18% | 79µM* | -31%
